From article PMC7862700, “An all-to-all approach to the identification of sequence-specific readers for epigenetic DNA modifications on cytosine” come the findings set out here.

Holding throughout (assay): DAPPL (digital affinity profiling via proximity ligation, sequencing); 10 mM Tris-HCl pH 7.5, 50 mM NaCl, 1 mM DTT, 4% glycerol, room temperature, 30 min; GST-TFs on glutathione beads, 16-mer random dsDNA library, 0.1% formaldehyde crosslink after washing; high values mean tight binding
Settings in all cases: protein: recombinant; tags: N-terminal GST; dsDNA, one strand shown

One test has as its target T1, FLI1 (Homo sapiens, UniProt Q01543 1-452).
T1 sequence: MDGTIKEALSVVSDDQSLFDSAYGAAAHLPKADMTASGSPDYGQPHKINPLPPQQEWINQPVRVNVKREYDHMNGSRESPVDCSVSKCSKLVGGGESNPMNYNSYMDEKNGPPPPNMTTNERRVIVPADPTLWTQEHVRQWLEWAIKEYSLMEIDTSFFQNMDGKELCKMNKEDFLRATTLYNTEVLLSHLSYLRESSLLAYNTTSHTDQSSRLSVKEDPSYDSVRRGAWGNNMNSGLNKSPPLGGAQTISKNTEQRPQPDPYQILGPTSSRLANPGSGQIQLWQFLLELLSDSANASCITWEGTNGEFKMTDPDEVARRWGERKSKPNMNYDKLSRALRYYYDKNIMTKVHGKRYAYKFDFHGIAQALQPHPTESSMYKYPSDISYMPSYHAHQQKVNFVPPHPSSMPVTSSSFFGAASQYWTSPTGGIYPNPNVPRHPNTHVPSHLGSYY
In short, it runs like this:
(§1)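 A tag-only sample was pooled with DNA-barcoded human transcription factors that had been expressed in yeast as GST fusions and captured on glutathione beads. The pools were incubated for 30 min at room temperature with 200 nmole of a random double-stranded 16-mer DNA library in Tris/NaCl/DTT/glycerol buffer, then washed, crosslinked with 0.1% formaldehyde, proximity-ligated (BsaI/T4 ligase, 1 h, 37 °C), PCR-amplified and sequenced on an Illumina NextSeq500. Binding signal is each hexamer's read frequency for a factor divided by its frequency for the tag-only sample.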

A further test concerns the target T2, ELK1 (Homo sapiens, UniProt P19419 1-428).
T2 sequence: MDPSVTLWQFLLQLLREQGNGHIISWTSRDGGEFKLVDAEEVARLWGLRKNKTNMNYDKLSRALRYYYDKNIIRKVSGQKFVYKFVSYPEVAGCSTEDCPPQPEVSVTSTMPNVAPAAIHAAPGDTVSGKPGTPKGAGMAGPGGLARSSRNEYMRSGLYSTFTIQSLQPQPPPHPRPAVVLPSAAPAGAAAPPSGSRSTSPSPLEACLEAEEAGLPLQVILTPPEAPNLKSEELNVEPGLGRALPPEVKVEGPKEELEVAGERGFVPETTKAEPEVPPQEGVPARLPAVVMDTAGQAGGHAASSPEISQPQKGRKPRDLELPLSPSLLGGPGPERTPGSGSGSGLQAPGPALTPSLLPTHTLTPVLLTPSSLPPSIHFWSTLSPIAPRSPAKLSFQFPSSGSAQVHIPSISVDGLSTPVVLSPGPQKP
The procedure, abridged:
as §1

Another test concerns the target T3, GABPA (Homo sapiens, UniProt Q06546 1-454).
T3 sequence: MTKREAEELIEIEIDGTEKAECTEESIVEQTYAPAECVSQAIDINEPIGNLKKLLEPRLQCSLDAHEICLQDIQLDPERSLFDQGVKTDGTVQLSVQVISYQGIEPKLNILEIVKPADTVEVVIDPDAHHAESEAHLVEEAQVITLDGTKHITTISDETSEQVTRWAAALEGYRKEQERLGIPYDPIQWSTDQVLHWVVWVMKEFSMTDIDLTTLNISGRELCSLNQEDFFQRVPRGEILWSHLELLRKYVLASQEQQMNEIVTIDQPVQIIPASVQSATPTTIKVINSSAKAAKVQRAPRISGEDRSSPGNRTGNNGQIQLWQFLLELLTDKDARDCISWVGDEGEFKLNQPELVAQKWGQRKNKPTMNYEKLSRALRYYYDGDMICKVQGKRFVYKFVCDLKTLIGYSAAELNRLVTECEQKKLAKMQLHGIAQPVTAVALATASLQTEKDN
In short, it runs like this: as §1

For a further test, the target named is T4, ERG (Homo sapiens, UniProt P11308 1-479).
T4 sequence: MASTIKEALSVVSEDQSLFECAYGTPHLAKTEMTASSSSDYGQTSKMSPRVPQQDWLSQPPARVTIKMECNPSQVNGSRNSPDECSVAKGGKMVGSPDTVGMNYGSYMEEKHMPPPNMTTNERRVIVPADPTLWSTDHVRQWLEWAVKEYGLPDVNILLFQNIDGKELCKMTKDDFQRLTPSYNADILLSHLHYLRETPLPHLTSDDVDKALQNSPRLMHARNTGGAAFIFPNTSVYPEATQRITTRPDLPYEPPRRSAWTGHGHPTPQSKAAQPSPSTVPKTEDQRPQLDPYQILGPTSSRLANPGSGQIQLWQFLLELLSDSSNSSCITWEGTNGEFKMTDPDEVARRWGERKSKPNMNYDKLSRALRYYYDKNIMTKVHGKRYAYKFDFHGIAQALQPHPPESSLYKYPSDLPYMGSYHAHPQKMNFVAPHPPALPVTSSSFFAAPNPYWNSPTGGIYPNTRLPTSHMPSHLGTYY
The procedure, abridged:
as §1

In a further test the target is ELF1 (Homo sapiens, UniProt P32519 1-619). The procedure, abridged: as §1
ELF1, sequence (P32519 whole entry): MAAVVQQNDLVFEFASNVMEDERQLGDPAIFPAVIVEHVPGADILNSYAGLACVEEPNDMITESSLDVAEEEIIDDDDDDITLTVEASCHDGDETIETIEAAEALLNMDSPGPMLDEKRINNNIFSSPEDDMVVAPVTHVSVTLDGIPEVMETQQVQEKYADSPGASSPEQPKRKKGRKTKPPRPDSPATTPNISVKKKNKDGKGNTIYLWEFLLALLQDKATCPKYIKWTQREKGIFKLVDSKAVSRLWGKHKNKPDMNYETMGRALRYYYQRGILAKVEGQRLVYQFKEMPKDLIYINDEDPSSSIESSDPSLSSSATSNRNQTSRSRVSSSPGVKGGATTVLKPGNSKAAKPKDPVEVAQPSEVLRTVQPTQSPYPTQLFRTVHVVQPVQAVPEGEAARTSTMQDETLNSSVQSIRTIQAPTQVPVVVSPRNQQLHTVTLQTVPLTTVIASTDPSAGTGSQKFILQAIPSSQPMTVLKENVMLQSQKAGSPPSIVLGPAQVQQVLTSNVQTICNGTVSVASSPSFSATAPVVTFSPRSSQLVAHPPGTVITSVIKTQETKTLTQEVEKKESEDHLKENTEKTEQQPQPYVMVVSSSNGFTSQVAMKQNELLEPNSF
The target in the next test is T5, EHF (Homo sapiens, UniProt Q9NZC4 1-300).
T5 sequence: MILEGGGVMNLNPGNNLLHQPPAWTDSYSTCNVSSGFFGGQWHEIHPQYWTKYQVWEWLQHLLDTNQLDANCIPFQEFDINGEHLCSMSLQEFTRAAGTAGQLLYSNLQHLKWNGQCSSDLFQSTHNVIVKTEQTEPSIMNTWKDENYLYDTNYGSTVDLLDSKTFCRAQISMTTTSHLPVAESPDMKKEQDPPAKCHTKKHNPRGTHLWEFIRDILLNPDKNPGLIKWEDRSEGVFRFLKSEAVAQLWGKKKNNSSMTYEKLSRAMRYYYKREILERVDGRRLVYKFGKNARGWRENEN
The procedure, abridged:
as §1

In another test the target is SPI1 (Homo sapiens, UniProt P17947 1-270). The procedure, abridged:
as §1

Another test has as its target SPIB (Homo sapiens, UniProt Q01892 1-262). The procedure, abridged:
as §1

Another test concerns the target T6, FEV (Homo sapiens, UniProt Q99581 1-238).
T6 sequence: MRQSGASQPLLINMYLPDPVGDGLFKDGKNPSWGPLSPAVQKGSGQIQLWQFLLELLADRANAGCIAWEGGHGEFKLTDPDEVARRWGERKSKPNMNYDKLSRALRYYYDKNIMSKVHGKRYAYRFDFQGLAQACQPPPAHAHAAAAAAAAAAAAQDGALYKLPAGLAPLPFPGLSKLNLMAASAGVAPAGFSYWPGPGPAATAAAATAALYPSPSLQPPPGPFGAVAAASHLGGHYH
The procedure, abridged:
as §1

Another test deals with ETV5 (Homo sapiens, UniProt P41161 1-510). The procedure, abridged:
as §1

A further test deals with ELF4 (Homo sapiens, UniProt Q99607 1-663). The procedure, abridged:
as §1

Another test addresses ETV1 (Homo sapiens, UniProt P50549 1-477). The procedure, abridged:
as §1

The target of the next test is T7, ERF (Homo sapiens, UniProt P50548 1-548).
T7 sequence: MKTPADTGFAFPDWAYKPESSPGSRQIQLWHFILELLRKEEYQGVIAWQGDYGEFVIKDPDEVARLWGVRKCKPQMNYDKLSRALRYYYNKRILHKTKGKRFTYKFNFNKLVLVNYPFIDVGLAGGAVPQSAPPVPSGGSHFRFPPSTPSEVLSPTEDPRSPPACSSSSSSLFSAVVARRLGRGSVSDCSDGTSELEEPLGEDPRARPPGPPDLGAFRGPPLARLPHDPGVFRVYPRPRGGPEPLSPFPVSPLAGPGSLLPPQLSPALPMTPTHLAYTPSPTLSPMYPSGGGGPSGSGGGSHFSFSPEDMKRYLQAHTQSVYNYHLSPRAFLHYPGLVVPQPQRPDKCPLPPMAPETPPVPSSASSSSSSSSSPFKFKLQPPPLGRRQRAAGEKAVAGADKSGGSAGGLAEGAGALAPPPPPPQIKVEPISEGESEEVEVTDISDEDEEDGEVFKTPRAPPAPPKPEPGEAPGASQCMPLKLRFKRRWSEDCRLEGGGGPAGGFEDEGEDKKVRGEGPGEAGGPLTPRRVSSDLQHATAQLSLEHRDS
The procedure, abridged: as §1

Another test has as its target T8, ETV3L (Homo sapiens, UniProt Q6ZN32 1-361).
T8 sequence: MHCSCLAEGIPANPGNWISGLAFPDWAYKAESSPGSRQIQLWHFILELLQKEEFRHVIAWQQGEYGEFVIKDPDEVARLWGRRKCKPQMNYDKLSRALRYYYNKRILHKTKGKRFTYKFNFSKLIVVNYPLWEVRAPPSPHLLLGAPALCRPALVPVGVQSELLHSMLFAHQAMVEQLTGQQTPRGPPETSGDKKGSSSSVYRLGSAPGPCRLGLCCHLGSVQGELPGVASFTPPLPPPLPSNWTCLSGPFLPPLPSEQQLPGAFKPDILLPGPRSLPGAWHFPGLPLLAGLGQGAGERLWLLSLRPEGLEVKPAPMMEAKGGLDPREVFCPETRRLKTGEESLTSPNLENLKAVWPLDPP
In short, it runs like this:
as §1

A further test has as its target T9, ETS2 (Homo sapiens, UniProt P15036 1-469).
T9 sequence: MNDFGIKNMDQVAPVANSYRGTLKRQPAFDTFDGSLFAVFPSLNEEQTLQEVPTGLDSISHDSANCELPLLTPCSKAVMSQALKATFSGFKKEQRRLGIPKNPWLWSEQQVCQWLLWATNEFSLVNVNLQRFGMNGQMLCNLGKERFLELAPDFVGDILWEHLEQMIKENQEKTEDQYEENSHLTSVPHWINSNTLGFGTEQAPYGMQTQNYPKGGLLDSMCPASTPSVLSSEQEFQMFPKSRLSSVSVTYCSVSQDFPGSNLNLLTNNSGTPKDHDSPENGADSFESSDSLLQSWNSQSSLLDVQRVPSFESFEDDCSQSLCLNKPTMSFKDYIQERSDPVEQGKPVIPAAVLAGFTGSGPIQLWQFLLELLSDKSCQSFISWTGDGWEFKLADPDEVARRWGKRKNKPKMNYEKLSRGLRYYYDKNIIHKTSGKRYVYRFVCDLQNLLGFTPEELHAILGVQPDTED
In short, it runs like this:
as §1

Another test addresses T10, SPDEF (Homo sapiens, UniProt O95238 1-335).
T10 sequence: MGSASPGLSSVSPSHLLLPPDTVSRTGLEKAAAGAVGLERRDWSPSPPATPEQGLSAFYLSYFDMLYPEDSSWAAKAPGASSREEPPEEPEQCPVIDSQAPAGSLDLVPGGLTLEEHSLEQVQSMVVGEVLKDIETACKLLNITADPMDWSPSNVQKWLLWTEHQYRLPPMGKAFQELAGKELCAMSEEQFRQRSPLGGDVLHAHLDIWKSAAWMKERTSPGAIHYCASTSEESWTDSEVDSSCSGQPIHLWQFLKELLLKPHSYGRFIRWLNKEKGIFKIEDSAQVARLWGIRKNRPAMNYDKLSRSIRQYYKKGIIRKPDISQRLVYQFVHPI
In short, it runs like this:
as §1

The target in another test is T11, ELF5 (Homo sapiens, UniProt Q9UKW6-2 1-255).
T11 sequence: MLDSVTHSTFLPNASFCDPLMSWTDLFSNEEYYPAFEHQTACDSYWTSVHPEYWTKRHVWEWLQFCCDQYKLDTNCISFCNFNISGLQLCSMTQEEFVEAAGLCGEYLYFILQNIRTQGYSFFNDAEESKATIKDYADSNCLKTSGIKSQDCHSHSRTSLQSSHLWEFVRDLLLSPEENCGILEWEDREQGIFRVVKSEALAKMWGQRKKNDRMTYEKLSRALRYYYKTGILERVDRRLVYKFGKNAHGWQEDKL
The procedure, abridged:
as §1

For a further test, the target named is T12, ETV3 (Homo sapiens, UniProt P41162-2 1-143).
T12 sequence: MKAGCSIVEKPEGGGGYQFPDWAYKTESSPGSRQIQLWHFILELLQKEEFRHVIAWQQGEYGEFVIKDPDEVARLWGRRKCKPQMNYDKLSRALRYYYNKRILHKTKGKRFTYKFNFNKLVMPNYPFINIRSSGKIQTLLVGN
In short, it runs like this: as §1

In another test the target is ETV6 (Homo sapiens, UniProt P41212 1-452). In short, it runs like this: as §1
ETV6, sequence (P41212 whole entry): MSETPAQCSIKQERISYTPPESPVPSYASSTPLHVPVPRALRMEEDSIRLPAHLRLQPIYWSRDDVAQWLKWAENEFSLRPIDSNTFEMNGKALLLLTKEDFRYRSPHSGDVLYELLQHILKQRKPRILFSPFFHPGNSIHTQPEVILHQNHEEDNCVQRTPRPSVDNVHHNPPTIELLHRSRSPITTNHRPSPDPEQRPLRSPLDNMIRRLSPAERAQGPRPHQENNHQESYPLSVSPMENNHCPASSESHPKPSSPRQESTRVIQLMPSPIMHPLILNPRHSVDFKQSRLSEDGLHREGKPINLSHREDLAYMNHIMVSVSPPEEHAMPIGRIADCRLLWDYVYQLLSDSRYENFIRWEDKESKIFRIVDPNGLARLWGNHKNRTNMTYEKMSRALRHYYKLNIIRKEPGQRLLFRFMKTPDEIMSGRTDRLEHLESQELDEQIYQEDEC

ETV5, sequence (P41161 whole entry): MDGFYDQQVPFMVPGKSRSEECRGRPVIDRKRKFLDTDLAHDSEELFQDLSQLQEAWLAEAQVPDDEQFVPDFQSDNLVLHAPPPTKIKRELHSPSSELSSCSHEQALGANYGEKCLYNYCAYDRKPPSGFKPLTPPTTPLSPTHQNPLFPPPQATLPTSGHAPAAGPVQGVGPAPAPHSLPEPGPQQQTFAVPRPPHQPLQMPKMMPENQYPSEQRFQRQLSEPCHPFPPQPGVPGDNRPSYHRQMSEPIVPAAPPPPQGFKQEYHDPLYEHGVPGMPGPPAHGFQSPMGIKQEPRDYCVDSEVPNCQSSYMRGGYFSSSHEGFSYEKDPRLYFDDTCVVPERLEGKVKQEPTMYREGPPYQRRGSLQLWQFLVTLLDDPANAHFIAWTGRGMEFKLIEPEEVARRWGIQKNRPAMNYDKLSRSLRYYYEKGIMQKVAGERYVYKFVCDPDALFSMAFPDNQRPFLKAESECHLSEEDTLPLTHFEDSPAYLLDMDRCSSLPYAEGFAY
ETV1, sequence (P50549 whole entry): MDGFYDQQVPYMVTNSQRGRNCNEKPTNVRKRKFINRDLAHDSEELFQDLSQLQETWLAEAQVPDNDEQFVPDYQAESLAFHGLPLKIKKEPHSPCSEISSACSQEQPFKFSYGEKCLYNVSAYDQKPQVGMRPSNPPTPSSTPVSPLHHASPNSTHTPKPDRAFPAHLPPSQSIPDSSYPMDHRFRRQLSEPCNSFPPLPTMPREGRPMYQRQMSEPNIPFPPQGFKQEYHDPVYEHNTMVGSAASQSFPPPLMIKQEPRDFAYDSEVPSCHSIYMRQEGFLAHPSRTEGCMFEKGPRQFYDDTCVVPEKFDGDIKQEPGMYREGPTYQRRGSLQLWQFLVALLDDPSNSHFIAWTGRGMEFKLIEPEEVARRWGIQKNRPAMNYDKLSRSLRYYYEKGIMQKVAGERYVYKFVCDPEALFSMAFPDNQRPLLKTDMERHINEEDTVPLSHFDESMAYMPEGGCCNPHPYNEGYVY
SPIB, sequence (Q01892 whole entry): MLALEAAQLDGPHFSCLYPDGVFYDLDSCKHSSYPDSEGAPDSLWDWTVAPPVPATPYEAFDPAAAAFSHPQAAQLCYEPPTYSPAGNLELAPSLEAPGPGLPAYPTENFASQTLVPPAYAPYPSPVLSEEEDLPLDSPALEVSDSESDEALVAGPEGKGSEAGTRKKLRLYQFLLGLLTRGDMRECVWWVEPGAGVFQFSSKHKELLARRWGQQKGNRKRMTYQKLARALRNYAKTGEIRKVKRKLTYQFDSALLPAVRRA
ELF4, sequence (Q99607 whole entry): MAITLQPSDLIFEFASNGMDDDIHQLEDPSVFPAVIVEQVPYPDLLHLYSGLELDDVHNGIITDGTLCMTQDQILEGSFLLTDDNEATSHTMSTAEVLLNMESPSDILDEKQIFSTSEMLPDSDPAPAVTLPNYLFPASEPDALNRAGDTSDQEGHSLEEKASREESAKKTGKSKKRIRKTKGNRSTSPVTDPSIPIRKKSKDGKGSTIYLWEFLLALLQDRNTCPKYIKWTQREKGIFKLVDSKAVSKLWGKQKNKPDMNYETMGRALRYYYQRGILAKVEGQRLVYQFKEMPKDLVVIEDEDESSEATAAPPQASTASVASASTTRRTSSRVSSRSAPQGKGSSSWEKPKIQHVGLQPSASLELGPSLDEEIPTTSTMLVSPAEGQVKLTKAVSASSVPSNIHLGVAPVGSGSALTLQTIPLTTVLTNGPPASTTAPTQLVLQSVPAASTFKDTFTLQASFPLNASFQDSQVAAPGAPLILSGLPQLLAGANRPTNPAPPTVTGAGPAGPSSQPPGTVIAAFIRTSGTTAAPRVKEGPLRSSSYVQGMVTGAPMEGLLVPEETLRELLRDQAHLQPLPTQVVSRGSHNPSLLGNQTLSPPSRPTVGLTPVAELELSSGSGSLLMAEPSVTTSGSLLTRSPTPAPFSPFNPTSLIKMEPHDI

As for GTACCC, the binding signal with FLI1 was 1.08 fold enrichment (6-mer frequency, TF over GST control); with ELK1, 1.05 fold enrichment (6-mer frequency, TF over GST control); with GABPA it was 1.07 fold enrichment (6-mer frequency, TF over GST control); with ERG, 1.05 fold enrichment (6-mer frequency, TF over GST control); with ELF1 it was 1.12 fold enrichment (6-mer frequency, TF over GST control); with EHF it was 1.16 fold enrichment (6-mer frequency, TF over GST control). The binding signal is 1.16 fold enrichment (6-mer frequency, TF over GST control) with SPI1; 1.07 fold enrichment (6-mer frequency, TF over GST control) with SPIB; 1.05 fold enrichment (6-mer frequency, TF over GST control) with FEV; 1.17 fold enrichment (6-mer frequency, TF over GST control) with ETV5; 1.06 fold enrichment (6-mer frequency, TF over GST control) with ELF4; 1.11 fold enrichment (6-mer frequency, TF over GST control) with ETV1. In addition, the binding signal is 1.13 fold enrichment (6-mer frequency, TF over GST control) with ERF; 1.16 fold enrichment (6-mer frequency, TF over GST control) with ETV3L; 1.12 fold enrichment (6-mer frequency, TF over GST control) in the test with ETS2; 1.14 fold enrichment (6-mer frequency, TF over GST control) in the test with SPDEF; 1.01 fold enrichment (6-mer frequency, TF over GST control) with ELF5; 1.06 fold enrichment (6-mer frequency, TF over GST control) in the test with ETV3. Moreover, the binding signal with ETV6 was 1.13 fold enrichment (6-mer frequency, TF over GST control).
